Compounds without any hit were thinned out: in the full panel of roughly 83,000, 20% have a hit.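 Step 1: grow cells in 96-well plates. Step 2: add test compound at a single concentration. Step 3: incubate 48 h. Step 4: record percent growth.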 A number with no mark means an inactive call. Calls of active or inactive are those of the source. The calls were made as follows: active = growth percent below 10; inactive = the rest.

The values that follow come from PubChem BioAssay (NCI).

Among the test systems are MOLT-4 leukemia; SR leukemia; RPMI-8226 leukemia; OVCAR-8 ovarian; OVCAR-5 ovarian; OVCAR-4 ovarian; SK-OV-3 ovarian; IGROV1 ovarian; OVCAR-3 ovarian; HS 578T breast; NCI/ADR-RES ovarian; T-47D breast; BT-549 breast; MDA-MB-435 melanoma; SW-620 colon; MCF7 breast; HCT-116 colon; KM12 colon; HCC-2998 colon.
Experiment in all cases: NCI-60 one-dose screen, 48 h (100 = growth as untreated, 0 = no growth, -100 = all killed)
Conditions in all cases: 10 µM unless noted

For `O=C/C=C/c1ccco1`, the growth in the experiment with MOLT-4 leukemia was 98.9%; with SR leukemia it was 99.4%; in the experiment on RPMI-8226 leukemia, 102%; with OVCAR-8 ovarian it was 100%; with OVCAR-5 ovarian it was 101%; with OVCAR-4 ovarian, 105%. Also, the growth with SK-OV-3 ovarian was 96.1%; with IGROV1 ovarian, 106%; in the experiment on OVCAR-3 ovarian, 110%; in the experiment with HS 578T breast, 107%; in the experiment on NCI/ADR-RES ovarian, 109%; with T-47D breast it was 107%. For the same compound, the growth in the experiment with BT-549 breast was 104%; with MDA-MB-435 melanoma, 106%; in the experiment with SW-620 colon, 104%; with MCF7 breast, 96%; in the experiment on HCT-116 colon, 90%; in the experiment on KM12 colon it was 97.6%.
With `C[C@]12CCc3nc(-c4ccc(O)c(O)c4)sc3C1=CC[C@@H]1[C@@H]2CC[C@]2(C)C(=O)CC[C@@H]12`, the growth with MOLT-4 leukemia was 45.4%; in the experiment on SR leukemia it was 39.3%; with RPMI-8226 leukemia it was 9.9% (active); in the experiment with OVCAR-8 ovarian it was 29.9%; in the experiment with OVCAR-5 ovarian it was 112%; with OVCAR-4 ovarian, 67.1%. Further, the growth in the experiment with SK-OV-3 ovarian is 89.7%; in the experiment on IGROV1 ovarian, 38.6%; in the experiment on OVCAR-3 ovarian, 87.5%; in the experiment with HS 578T breast, 66.8%; in the experiment on NCI/ADR-RES ovarian it was 73.7%; in the experiment on T-47D breast, 69%. The growth in the experiment with BT-549 breast is 58.1%; in the experiment on MDA-MB-435 melanoma, 71.3%; in the experiment with SW-620 colon, 55.4%; in the experiment with HCT-116 colon it was 26%; with KM12 colon it was 90.8%.
For the compound `CC1(C)CN=C(NN=C(/C=C/c2ccc(C(F)(F)F)cc2)/C=C/c2ccc(C(F)(F)F)cc2)NC1`, the growth was -59.1% (active) with MOLT-4 leukemia; -57% (active) in the experiment on SR leukemia; -26.8% (active) in the experiment on RPMI-8226 leukemia; -64% (active) in the experiment on OVCAR-8 ovarian; -87.5% (active) in the experiment with OVCAR-5 ovarian; -92.3% (active) in the experiment with OVCAR-4 ovarian. The growth in the experiment with SK-OV-3 ovarian is -7.65% (active); in the experiment on IGROV1 ovarian, 22%; in the experiment on OVCAR-3 ovarian, -88% (active); with HS 578T breast, -38% (active); in the experiment with NCI/ADR-RES ovarian, -68.4% (active); in the experiment with T-47D breast, -86.1% (active). Moreover, the growth was -16.8% (active) in the experiment with BT-549 breast; -83.6% (active) in the experiment on MDA-MB-435 melanoma; -52.6% (active) in the experiment with SW-620 colon; -99.5% (active) in the experiment with MCF7 breast; -85.8% (active) in the experiment with HCT-116 colon; -86.8% (active) in the experiment with KM12 colon.
On to `CC[C@H](CC[C@@H](C)[C@H]1CC[C@H]2[C@@H]3CC[C@H]4C[C@]5(CC[C@]4(C)[C@H]3CC[C@]12C)OO[C@](C)(C(F)(F)F)O5)C(C)C`, for which the growth is 95% in the experiment on MOLT-4 leukemia; 93.9% in the experiment on SR leukemia; 98.3% in the experiment with RPMI-8226 leukemia; 97% with OVCAR-8 ovarian; 74.3% in the experiment with OVCAR-5 ovarian; 88.4% in the experiment with OVCAR-4 ovarian. In addition, the growth in the experiment on SK-OV-3 ovarian is 89.9%; in the experiment with IGROV1 ovarian, 79.3%; in the experiment with OVCAR-3 ovarian, 93.2%; in the experiment with HS 578T breast, 99.8%; in the experiment on NCI/ADR-RES ovarian it was 98%; in the experiment on T-47D breast, 87.9%. The growth with BT-549 breast was 82.2%; in the experiment on MDA-MB-435 melanoma it was 96.9%; with SW-620 colon, 92.4%; with HCT-116 colon, 98.3%; in the experiment with KM12 colon, 91.4%.
In the case of `CCCCOC(N)=O`, the growth in the experiment on MOLT-4 leukemia was 96.8%; in the experiment on SR leukemia, 96.1%; in the experiment on RPMI-8226 leukemia, 114%; with OVCAR-8 ovarian it was 98%; in the experiment with OVCAR-5 ovarian, 110%; in the experiment on OVCAR-4 ovarian, 106%. Also, the growth in the experiment on SK-OV-3 ovarian was 100%; with IGROV1 ovarian it was 113%; in the experiment with OVCAR-3 ovarian, 109%; in the experiment with HS 578T breast, 110%; in the experiment with NCI/ADR-RES ovarian it was 106%; in the experiment with T-47D breast it was 102%. For the same compound, the growth with MDA-MB-435 melanoma is 110%; in the experiment on SW-620 colon, 113%; in the experiment with MCF7 breast it was 114%; in the experiment with HCT-116 colon, 98.4%; in the experiment on KM12 colon, 106%.
Consider `c1ccc2c(c1)O[As](O[As]1Oc3ccccc3O1)O2`, for which the growth in the experiment on MOLT-4 leukemia was 19.2%; in the experiment on SR leukemia it was 2.68% (active); with RPMI-8226 leukemia it was -14.9% (active); with OVCAR-8 ovarian it was 23.3%; in the experiment with OVCAR-4 ovarian, 40.3%; in the experiment with SK-OV-3 ovarian it was 75.6%. Besides, the growth with IGROV1 ovarian is 6.22% (active); in the experiment on OVCAR-3 ovarian it was 14.2%; in the experiment with HS 578T breast, 38.8%; in the experiment on NCI/ADR-RES ovarian it was 50.1%; in the experiment on T-47D breast, 14.3%; in the experiment on BT-549 breast, 17.6%. The growth in the experiment with MDA-MB-435 melanoma is 41.2%; in the experiment on SW-620 colon, 25.5%; in the experiment with MCF7 breast, 12.7%; in the experiment on HCT-116 colon, 43.1%; in the experiment with HCC-2998 colon, 65.8%; with KM12 colon, 69.8%.
As to `C[N+]12CCC34C5=CC(=O)C(=O)C=C5[N+]5(C)C(=O)CC6OCC=C(C1)C(CC32)C6C45` (stereo not drawn), the growth was 102% in the experiment with MOLT-4 leukemia; 92% in the experiment with SR leukemia; 102% with RPMI-8226 leukemia; 99.5% in the experiment with OVCAR-8 ovarian; 106% with OVCAR-5 ovarian; 101% in the experiment on OVCAR-4 ovarian. The growth in the experiment on SK-OV-3 ovarian is 99.9%; in the experiment with IGROV1 ovarian, 96.9%; in the experiment with OVCAR-3 ovarian, 103%; in the experiment on NCI/ADR-RES ovarian it was 114%; with T-47D breast it was 107%; with BT-549 breast, 127%. The growth in the experiment on MDA-MB-435 melanoma was 103%; in the experiment with SW-620 colon, 111%; in the experiment on MCF7 breast, 95.7%; with HCT-116 colon, 114%; in the experiment on HCC-2998 colon it was 106%; in the experiment with KM12 colon, 104%.
Take `CC(=O)c1cccc(S(=O)(=O)F)c1`: the growth in the experiment on MOLT-4 leukemia is 112%; in the experiment on SR leukemia, 76.1%; in the experiment with RPMI-8226 leukemia, 101%; with OVCAR-8 ovarian, 106%; in the experiment with OVCAR-4 ovarian, 114%; with SK-OV-3 ovarian it was 109%. Further, the growth in the experiment on IGROV1 ovarian was 103%; with OVCAR-3 ovarian, 117%; in the experiment with HS 578T breast, 96.4%; in the experiment with NCI/ADR-RES ovarian, 96.9%; with T-47D breast it was 110%; with BT-549 breast it was 88.8%. Besides, the growth with MDA-MB-435 melanoma was 97.8%; in the experiment on SW-620 colon it was 105%; with MCF7 breast it was 96.8%; in the experiment on HCT-116 colon it was 92.1%; in the experiment on KM12 colon, 105%.
In the case of `COc1cc(C2C3=C(CCCC3=O)N(CCO)c3cc4c(cc32)CCC4)cc(OC)c1OC` (stereo not drawn), the growth with MOLT-4 leukemia is 93.5%; with SR leukemia, 117%; in the experiment with RPMI-8226 leukemia, 76.2%; with OVCAR-8 ovarian it was 83.5%; with OVCAR-4 ovarian, 75.5%; in the experiment on SK-OV-3 ovarian, 114%. For the same compound, the growth was 98.4% in the experiment on IGROV1 ovarian; 93.5% with OVCAR-3 ovarian; 99.9% in the experiment with HS 578T breast; 87.8% in the experiment with NCI/ADR-RES ovarian; 38.2% with T-47D breast; 109% in the experiment with BT-549 breast. In addition, the growth in the experiment with MDA-MB-435 melanoma is 100%; with SW-620 colon, 103%; with MCF7 breast, 23%; in the experiment on HCT-116 colon, 68.6%; in the experiment on HCC-2998 colon, 78.9%; with KM12 colon, 90.5%.
